Among the data in ChEMBL document CHEMBL1961873, “Compounds: GSK PKIS; Assays: Nanosyn kinase panel” (2012) are inhibition values, retold here.

The target of assay [1] is Tyrosine-protein kinase SYK (Homo sapiens) (UniProt P43405). Conditions: at 1 µM.
In assay [2] the target is T1, Tyrosine-protein kinase Tec (Homo sapiens) (UniProt P42680).
T1 sequence (whole entry): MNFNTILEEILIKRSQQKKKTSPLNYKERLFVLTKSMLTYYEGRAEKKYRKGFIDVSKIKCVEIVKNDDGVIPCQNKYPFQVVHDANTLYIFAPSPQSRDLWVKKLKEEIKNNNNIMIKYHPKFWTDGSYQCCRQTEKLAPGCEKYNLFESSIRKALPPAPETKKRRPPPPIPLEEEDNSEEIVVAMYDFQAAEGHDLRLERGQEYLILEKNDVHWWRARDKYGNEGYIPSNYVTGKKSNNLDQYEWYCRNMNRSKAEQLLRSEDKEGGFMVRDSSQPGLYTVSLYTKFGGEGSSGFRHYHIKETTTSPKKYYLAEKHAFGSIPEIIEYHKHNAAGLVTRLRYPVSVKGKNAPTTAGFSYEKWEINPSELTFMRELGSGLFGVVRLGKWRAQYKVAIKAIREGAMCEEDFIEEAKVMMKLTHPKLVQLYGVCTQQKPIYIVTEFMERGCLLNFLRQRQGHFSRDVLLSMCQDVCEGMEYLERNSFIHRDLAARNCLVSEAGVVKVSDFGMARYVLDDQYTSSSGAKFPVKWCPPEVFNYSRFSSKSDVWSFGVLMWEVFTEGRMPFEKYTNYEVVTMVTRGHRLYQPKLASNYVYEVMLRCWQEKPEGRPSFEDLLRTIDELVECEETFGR
Conditions: at 0.1 µM.

For assay [3], the target named is T1, Tyrosine-protein kinase Tec (Homo sapiens). The conditions noted are these: at 1 µM.
The target of assay [4] is Angiopoietin-1 receptor (Homo sapiens) (UniProt Q02763). Conditions: at 0.1 µM.
Sequence of Angiopoietin-1 receptor (Homo sapiens) (Q02763 whole entry): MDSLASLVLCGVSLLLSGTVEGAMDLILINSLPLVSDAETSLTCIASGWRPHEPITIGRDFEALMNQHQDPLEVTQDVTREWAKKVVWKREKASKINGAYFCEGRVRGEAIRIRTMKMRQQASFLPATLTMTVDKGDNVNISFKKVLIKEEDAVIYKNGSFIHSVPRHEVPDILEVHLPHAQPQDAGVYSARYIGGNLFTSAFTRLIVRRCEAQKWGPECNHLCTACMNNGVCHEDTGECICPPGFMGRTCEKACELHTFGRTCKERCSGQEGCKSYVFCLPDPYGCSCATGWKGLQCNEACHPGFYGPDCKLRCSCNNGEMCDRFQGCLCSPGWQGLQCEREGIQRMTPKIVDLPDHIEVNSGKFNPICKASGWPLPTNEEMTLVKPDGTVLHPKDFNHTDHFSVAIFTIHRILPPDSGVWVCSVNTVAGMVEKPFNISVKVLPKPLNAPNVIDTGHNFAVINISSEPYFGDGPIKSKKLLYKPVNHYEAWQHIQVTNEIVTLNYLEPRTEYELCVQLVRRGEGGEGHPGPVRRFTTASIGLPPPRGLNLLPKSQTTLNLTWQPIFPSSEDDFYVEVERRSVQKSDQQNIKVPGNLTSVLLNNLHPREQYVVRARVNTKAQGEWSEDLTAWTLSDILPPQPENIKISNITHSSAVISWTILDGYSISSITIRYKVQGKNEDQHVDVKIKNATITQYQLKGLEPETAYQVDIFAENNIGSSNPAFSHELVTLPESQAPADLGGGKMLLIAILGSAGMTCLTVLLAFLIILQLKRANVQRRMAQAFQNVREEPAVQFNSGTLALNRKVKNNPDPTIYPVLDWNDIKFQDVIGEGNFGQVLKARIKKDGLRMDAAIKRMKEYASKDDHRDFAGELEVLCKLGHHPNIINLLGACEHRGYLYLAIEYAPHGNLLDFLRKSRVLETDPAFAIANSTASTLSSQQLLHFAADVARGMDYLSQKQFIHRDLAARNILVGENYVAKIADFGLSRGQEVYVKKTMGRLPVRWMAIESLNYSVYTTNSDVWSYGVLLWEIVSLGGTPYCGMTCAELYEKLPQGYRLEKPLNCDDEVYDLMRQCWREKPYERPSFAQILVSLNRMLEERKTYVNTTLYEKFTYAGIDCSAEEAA
For assay [5] the target is unchanged. The conditions noted are these: at 1 µM.
The target in assay [6] is T2, Non-receptor tyrosine-protein kinase TNK1 (Homo sapiens) (UniProt Q13470).
T2 sequence (whole entry): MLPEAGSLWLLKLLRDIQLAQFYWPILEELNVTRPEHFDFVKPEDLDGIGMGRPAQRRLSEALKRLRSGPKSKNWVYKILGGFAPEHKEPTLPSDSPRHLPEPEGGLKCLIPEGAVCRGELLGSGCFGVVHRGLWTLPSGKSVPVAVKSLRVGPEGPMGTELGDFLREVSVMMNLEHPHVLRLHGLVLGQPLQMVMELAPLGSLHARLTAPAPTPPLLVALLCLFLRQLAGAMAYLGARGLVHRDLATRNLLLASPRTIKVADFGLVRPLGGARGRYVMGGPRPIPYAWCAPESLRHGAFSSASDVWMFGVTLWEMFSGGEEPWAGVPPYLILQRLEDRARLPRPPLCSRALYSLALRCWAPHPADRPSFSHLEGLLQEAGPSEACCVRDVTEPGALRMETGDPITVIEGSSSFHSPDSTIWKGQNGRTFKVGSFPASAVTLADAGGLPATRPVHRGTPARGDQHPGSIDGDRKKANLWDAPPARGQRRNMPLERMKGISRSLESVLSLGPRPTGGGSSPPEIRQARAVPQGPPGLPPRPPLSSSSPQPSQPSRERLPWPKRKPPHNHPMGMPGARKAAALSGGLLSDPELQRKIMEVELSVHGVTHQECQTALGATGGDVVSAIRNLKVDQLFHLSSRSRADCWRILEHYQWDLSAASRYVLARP
The conditions noted are these: at 0.1 µM.

Assay [7] addresses T2, Non-receptor tyrosine-protein kinase TNK1 (Homo sapiens). Conditions: at 1 µM.
Assay [8] addresses Activated CDC42 kinase 1 (Homo sapiens) (UniProt Q07912). The conditions noted are these: at 0.1 µM.
For assay [9] the target is unchanged. Conditions: at 1 µM.
Assay [10] deals with High affinity nerve growth factor receptor (Homo sapiens) (UniProt P04629). Conditions: at 0.1 µM.
For assay [11] the target is unchanged. Conditions: at 1 µM.
Assay [12] addresses BDNF/NT-3 growth factors receptor (Homo sapiens) (UniProt Q16620). Conditions: at 0.1 µM.
The target is the same in assay [13]. Conditions: at 1 µM.
Assay [14] deals with NT-3 growth factor receptor (Homo sapiens) (UniProt Q16288). The conditions noted are these: at 0.1 µM.
Sequence of NT-3 growth factor receptor (Homo sapiens) (Q16288 32-839 limits assumed): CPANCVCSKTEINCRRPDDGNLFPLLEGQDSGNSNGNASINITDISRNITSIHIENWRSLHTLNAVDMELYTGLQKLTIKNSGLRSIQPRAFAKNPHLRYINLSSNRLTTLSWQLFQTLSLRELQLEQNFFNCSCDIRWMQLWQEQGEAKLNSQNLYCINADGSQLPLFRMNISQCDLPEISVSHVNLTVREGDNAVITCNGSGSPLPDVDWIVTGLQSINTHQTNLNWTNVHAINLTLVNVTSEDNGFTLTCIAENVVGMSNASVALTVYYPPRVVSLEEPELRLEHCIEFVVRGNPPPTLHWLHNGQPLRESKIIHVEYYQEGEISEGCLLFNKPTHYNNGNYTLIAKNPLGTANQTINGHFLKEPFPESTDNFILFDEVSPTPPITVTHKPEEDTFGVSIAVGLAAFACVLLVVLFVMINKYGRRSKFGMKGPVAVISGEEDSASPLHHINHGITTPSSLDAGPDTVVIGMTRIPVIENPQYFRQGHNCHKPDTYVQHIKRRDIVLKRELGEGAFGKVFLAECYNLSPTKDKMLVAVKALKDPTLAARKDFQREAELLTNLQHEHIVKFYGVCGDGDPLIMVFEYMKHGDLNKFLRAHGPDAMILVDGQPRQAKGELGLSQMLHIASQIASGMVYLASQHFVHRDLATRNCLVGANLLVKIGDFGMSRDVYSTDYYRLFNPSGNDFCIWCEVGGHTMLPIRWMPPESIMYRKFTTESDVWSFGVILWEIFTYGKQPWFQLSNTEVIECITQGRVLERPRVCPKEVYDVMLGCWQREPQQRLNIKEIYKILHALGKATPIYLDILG
For assay [15] the target is unchanged. Conditions: at 1 µM.
For assay [16], the target named is T3, Tyrosine-protein kinase TXK (Homo sapiens) (UniProt P42681).
T3 sequence (whole entry): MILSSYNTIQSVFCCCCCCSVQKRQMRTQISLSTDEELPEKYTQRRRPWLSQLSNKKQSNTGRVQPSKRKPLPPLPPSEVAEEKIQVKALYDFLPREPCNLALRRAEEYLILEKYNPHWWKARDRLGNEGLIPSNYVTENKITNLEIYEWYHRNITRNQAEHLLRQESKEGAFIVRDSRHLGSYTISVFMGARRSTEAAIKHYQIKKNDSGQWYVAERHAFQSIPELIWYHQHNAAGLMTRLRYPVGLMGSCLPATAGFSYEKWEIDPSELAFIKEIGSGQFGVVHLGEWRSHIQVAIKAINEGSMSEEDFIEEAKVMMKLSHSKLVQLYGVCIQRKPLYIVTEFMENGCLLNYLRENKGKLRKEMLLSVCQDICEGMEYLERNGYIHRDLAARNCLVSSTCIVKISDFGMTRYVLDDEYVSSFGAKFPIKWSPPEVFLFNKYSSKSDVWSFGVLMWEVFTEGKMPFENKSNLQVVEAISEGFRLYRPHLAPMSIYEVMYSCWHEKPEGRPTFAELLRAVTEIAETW
Conditions: at 0.1 µM.

Assay [17] concerns the target T3, Tyrosine-protein kinase TXK (Homo sapiens). Conditions: at 1 µM.
Assay [18] deals with Non-receptor tyrosine-protein kinase TYK2 (Homo sapiens) (UniProt P29597). The conditions noted are these: at 0.1 µM.
Sequence of Non-receptor tyrosine-protein kinase TYK2 (Homo sapiens) (P29597 whole entry): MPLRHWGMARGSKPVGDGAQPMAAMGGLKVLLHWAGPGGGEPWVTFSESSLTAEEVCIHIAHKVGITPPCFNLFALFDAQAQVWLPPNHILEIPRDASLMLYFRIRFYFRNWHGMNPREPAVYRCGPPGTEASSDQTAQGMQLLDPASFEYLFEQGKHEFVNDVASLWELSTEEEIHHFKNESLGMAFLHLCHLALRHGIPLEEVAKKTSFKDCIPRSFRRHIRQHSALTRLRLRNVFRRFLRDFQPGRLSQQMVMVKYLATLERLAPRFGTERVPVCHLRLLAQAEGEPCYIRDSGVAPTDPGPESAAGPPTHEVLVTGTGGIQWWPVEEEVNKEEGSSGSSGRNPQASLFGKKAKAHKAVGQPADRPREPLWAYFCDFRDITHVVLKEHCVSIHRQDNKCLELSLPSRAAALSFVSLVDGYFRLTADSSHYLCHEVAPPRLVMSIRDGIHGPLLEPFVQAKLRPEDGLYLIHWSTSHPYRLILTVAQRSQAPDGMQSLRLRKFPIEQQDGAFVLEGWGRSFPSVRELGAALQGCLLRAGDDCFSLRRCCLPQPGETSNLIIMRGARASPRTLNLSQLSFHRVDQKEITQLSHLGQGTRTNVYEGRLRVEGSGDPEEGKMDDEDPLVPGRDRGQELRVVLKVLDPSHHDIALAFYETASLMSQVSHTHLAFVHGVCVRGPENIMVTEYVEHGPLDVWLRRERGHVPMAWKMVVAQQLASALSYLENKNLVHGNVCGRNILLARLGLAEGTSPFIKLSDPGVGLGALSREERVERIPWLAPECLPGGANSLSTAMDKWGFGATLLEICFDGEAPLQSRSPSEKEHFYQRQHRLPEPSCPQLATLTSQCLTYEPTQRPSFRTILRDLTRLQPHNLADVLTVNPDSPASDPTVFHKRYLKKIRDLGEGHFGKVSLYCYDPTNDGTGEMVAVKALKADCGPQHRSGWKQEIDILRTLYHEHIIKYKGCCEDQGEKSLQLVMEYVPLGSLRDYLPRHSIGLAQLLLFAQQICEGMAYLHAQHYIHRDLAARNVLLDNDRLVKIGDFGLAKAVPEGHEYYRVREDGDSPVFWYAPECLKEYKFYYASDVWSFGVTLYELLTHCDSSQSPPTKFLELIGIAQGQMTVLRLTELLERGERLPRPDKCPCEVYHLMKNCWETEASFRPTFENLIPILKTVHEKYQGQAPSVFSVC
The target of assay [19] is T4, Dual specificity protein kinase TTK (Homo sapiens) (UniProt P33981).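 Further: reported figures are mean TTK inhibition at 1 µM.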
T4 sequence (whole entry): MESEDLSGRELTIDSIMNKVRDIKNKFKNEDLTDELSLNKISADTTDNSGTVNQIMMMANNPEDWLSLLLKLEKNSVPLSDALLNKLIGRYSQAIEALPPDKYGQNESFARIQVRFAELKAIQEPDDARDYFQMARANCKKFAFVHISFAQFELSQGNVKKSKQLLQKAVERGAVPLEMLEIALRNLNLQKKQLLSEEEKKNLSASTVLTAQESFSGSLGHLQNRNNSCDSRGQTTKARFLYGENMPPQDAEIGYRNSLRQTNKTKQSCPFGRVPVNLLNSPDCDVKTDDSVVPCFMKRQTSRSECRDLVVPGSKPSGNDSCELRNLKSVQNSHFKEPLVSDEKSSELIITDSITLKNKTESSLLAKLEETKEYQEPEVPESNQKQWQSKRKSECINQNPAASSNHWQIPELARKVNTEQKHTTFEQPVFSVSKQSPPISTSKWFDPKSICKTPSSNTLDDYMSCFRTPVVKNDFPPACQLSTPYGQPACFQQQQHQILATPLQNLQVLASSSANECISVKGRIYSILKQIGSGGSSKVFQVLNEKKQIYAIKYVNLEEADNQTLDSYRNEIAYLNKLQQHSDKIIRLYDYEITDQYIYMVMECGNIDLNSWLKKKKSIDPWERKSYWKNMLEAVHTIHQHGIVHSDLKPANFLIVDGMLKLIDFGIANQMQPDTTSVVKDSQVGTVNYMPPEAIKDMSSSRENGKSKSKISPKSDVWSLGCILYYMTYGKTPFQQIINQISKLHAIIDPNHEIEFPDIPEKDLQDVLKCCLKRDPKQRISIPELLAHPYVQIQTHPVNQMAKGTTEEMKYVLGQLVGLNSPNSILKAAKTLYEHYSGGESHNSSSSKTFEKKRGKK
Conditions: at 1 µM.

Assay [20] addresses T5, Aurora kinase A (Homo sapiens) (UniProt O14965).
T5 sequence (whole entry): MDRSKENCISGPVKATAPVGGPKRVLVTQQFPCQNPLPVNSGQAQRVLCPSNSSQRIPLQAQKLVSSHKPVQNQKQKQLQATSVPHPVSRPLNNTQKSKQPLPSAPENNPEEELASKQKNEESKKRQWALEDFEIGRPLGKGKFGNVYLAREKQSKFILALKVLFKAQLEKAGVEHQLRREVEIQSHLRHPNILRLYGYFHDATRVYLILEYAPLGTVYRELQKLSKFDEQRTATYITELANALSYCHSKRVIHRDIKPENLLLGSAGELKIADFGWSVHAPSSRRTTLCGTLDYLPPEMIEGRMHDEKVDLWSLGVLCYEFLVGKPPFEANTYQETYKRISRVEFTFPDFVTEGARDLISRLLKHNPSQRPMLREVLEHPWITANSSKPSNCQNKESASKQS
The conditions noted are these: at 0.1 µM.

Sequence of Activated CDC42 kinase 1 (Homo sapiens) (Q07912 whole entry, looked up): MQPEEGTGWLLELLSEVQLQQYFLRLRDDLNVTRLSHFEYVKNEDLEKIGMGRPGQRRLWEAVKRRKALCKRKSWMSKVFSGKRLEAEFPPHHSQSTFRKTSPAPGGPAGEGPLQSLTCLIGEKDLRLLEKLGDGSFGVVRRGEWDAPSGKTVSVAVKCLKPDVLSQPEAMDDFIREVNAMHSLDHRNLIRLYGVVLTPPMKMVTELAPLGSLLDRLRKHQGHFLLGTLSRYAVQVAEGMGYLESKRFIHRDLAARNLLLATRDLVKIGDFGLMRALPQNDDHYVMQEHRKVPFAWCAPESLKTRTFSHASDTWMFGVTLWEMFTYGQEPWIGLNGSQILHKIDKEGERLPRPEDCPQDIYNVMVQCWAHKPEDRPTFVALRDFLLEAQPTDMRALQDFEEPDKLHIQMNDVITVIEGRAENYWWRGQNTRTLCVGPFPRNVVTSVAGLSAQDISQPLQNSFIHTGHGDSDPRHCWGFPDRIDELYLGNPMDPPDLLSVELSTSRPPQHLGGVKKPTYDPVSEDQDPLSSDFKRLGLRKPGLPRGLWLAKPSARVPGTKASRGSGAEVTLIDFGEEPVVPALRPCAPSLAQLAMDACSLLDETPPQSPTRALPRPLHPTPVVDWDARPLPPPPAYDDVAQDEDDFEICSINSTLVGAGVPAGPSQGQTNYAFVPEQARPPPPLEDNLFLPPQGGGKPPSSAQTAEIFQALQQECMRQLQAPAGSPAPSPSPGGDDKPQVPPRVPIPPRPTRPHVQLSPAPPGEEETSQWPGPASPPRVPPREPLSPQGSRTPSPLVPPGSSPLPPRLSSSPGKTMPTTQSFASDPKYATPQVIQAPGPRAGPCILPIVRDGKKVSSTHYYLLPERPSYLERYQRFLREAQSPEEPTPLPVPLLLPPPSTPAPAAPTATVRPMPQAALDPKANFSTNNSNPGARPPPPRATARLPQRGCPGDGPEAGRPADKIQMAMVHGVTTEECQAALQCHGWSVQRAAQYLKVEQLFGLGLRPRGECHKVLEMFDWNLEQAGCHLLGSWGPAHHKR
Sequence of BDNF/NT-3 growth factors receptor (Homo sapiens) (Q16620 32-822 limits assumed): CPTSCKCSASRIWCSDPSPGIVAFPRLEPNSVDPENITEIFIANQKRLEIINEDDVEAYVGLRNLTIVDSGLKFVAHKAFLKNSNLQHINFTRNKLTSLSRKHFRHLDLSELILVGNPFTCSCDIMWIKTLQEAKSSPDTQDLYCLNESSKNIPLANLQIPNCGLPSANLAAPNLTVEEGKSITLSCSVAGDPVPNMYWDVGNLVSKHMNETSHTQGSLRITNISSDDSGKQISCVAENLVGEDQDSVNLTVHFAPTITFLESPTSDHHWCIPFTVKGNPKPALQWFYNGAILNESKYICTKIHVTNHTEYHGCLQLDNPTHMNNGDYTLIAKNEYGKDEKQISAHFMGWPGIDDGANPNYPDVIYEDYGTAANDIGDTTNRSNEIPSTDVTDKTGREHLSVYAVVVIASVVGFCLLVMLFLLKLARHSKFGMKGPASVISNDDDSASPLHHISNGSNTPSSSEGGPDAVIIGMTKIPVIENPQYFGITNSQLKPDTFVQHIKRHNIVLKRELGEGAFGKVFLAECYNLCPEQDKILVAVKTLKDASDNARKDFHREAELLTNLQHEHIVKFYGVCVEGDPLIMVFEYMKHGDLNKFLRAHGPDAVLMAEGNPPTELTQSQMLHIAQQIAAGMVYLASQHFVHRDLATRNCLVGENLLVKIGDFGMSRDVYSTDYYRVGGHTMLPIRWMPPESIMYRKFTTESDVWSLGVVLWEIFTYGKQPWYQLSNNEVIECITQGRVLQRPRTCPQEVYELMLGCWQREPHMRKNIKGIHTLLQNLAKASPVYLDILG

In general, inhibition refers to the change of the read-out against control, counted positive when it falls. `CN(C)c1cc2c(Nc3ccc4c(cnn4Cc4ccccc4)c3)ncnc2cn1`: the inhibition in assay [1] turned out to be 0.09%; in [2], 3.97%; in assay [3], 9.92%; in assay [4], 2.74%; in [5] it was 5.29%; in [6], 3.66%. For the same molecule, the inhibition in assay [7] stood at 14.7%; in assay [8], 0.72%; in assay [9] it was 1.68%; in assay [10], 1.75%; in [11], 1.97%; in assay [12] it was 1.16%. Moreover, the inhibition in assay [13] is 0.6%; in assay [14], 2.13%; in assay [15], 1.66%; in [16], 3.19%; in [17] it was 4.31%; in [18] it was -2.71%. For the same molecule, the results for the inhibition in [19] and in assay [20] were 6.41% and -1.73%, respectively.
Regarding `c1ccc(Cc2nc3ccc(Nc4ncnc5ccccc45)cc3[nH]2)cc1`, the inhibition was -0.79% in assay [1]; 4.4% in [2]; 8.08% in assay [3]; 2.5% in assay [4]; 5.58% in assay [5]; 1.92% in assay [6]. Besides, the inhibition in [7] was 11.4%; in [8], 1.45%; in assay [9] it was 3.26%; in assay [10], 2.77%; in [11], 0.18%; in assay [12] it was 2.44%. The inhibition in [13] was 3.35%; in assay [14], -0.16%; in assay [15], 2.9%; in assay [16], 2.03%; in assay [17], 4.47%; in [18], -9.76%. The inhibition in [19] is 19%; in assay [20], 2.6%.
For `COC(=O)c1cncc(/C=C/c2c(C)cc(O)cc2C)c1`, the inhibition in assay [1] is -1.42%; in assay [2] it was 6.12%; in assay [3] it was 20.5%; in assay [4], 1%; in assay [5] it was 1.3%; in assay [6], 4.05%. The inhibition amounted to 20% in assay [7]; 1.2% in [8]; 5.39% in assay [9]; 2.21% in assay [10]; 0.47% in [11]; 2.4% in assay [12]. The inhibition is 4.35% in [13]; 2% in [14]; 6.12% in assay [15]; 4.44% in assay [16]; 22.5% in assay [17]; -4.1% in assay [18]. Besides, the inhibition in assay [19] stood at 1.18%; in [20], 2.33%.
For `OCc1ccc(-c2nc(-c3ccccn3)c(-c3ccc4c(c3)OCO4)[nH]2)cc1`, the inhibition was -0.31% in assay [1]; 7.61% in [2]; 11.1% in assay [3]; 2.48% in assay [4]; 6.23% in assay [5]; 5.37% in [6]. Besides, the inhibition is -4.68% in assay [7]; 1.72% in assay [8]; 2.78% in [9]; 3.27% in assay [10]; 3.45% in assay [11]; 3.16% in [12]. Also, the inhibition in assay [13] is 1%; in [14], 4.37%; in assay [15], 3%; in [16] it was 6.42%; in [17], 12.5%; in [18] it was -1.9%. For the same molecule, the figures for the inhibition in assay [19] and in assay [20] were 9.01% and 4.4%, respectively.
